According to PubChem BioAssay (EPA / NIEHS):
Where “and” joins values, the source holds several entries; their conditions need not be identical. Equal entries are not always repeated. Inconclusive results are not listed. The source holds several records for some structures; these can differ, active in one and inactive in another. Calls of active or inactive are those of the source. The calls were made as follows, unless noted: active = hit-call score of the fitted dose curve at least 0.9, where 1 is the maximum; inactive = score below 0.9.

Legend:
[1] = biological target: Nuclear respiratory factor 1 (Homo sapiens) (UniProt Q16656); test: ATG_NRF1_CIS: Attagene CIS-FACTORIAL HepG2 Assay for human Nuclear Respiratory Factor 1 (NRF1) Orphan Gene (AID 2282987); conditions: HepG2 NRF1 cis-element reporter, Attagene multiplex; actives raise or lower the signal
Chain of Nuclear respiratory factor 1 (Homo sapiens) (Q16656 whole entry, looked up): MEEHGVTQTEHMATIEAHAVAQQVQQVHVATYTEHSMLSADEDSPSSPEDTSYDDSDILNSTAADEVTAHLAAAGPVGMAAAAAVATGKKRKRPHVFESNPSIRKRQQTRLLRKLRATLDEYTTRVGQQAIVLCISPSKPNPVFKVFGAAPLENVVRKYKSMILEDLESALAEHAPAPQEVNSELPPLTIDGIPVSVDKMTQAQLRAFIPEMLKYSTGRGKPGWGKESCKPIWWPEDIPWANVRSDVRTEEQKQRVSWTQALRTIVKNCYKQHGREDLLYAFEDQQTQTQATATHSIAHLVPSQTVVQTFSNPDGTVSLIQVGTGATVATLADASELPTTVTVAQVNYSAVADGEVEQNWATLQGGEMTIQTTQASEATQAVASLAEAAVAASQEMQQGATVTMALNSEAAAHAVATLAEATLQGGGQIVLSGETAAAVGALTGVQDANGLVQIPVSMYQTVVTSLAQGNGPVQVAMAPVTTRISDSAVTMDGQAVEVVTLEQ
Outline: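 Transcriptional reporter readout, one component of a 52-endpoint multiplexed HepG2 panel. Exposure 24 h; mRNA detected via RT-PCR and fluorescent capillary electrophoresis; fitting in both directions against DMSO.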

[2] = ATG_NFI_CIS: Attagene CIS-FACTORIAL HepG2 Assay for human Nuclear Factor I (NFI) (AID 2282989); conditions: HepG2 cis-regulatory reporter, NFI response element transcription; actives raise or lower the signal
Outline: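 Transient MRTU transfection of HepG2 → 24 h chemical dosing → total RNA, oligo(dT) RT → PCR, 6-FAM primer extension, HpaI cut → capillary electrophoresis. Endpoint fitted bidirectionally relative to DMSO.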

[3] = ATG_NF_kB_CIS: Attagene CIS-FACTORIAL HepG2 Assay for human Nuclear Factor Kappa B (NF-kB) (AID 2282991); conditions: HepG2 Attagene cis-factorial NF-kB reporter mRNA; actives raise or lower the signal
Outline: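 HepG2, transient multi-reporter transfection, cis promoter elements (endogenous TFs). 24 h exposure. Total RNA → RT → PCR → 6-FAM label → HpaI → CE. Gain/loss vs DMSO.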

[4] = ATG_NRF2_ARE_CIS: Attagene CIS-FACTORIAL HepG2 Assay for human Nuclear Factor Erythroid 2 Related Factor 2 (NFR2) response to Antioxidant Response Elements (ARE) (AID 2282992); conditions: HepG2 Attagene ARE/NRF2 reporter, transcription factor activity; actives raise or lower the signal;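 as to AC50: reporter mRNA level measured by RT-PCR and capillary electrophoresis fluorescence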
Outline: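 Endogenous transcription factor activity in human liver HepG2 cells is tracked via a cis-element-driven reporter within a multiplexed set. mRNA induction is read by RT-PCR and capillary electrophoresis after 24 h, with DMSO as baseline.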

[5] = ATG_Oct_MLP_CIS: Attagene CIS-FACTORIAL HepG2 Assay for human Octamer-Binding Transcription Factor (Oct) (AID 2282993); conditions: HepG2 Attagene cis-factorial Oct reporter, mRNA; actives raise or lower the signal
Outline: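 Transient MRTU transfection of HepG2 → 24 h compound treatment → RNA isolation, reverse transcription, PCR → 6-FAM primer extension, HpaI digest → capillary electrophoresis. Activity fitted both directions against DMSO.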

[6] = biological target: Cellular tumor antigen p53 (Homo sapiens) (UniProt P04637); test: ATG_p53_CIS: Attagene CIS-FACTORIAL HepG2 Assay for human p53 Transcription Factor (AID 2282994); conditions: HepG2 p53 cis-element reporter, Attagene mRNA; actives raise or lower the signal
Chain of Cellular tumor antigen p53 (Homo sapiens) (P04637 whole entry, looked up, the tested form may be a part): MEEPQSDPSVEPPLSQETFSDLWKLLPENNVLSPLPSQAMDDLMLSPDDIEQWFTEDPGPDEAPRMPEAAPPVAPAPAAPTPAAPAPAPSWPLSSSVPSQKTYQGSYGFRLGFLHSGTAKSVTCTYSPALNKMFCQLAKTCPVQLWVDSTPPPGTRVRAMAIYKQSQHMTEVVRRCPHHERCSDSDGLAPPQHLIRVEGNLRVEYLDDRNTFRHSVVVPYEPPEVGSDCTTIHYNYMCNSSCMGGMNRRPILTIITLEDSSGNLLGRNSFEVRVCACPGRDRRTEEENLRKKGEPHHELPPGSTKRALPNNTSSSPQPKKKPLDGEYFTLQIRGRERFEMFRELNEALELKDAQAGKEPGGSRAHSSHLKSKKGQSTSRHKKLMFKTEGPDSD
Outline: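 Steps: transfect HepG2 with multiplexed cis reporter constructs; dose chemicals 24 h; extract RNA, reverse-transcribe, PCR-amplify reporter sequences; FAM-label, HpaI-digest, resolve fragments by CE. Activity fitted both directions relative to DMSO.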

[7] = BSK_3C_TissueFactor: BioMAP Diversity Plus: 3C Assay for Tissue Factor Biomarker Activity (AID 2282997); conditions: BioMAP 3C HUVEC, tissue factor biomarker readout; actives raise or lower the signal
Outline: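 Tissue Factor measured by ELISA, 24 h after treatment of primary HUVEC in the BioMAP 3C setting.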

[8] = BSK_3C_uPAR: BioMAP Diversity Plus: 3C Assay for Urokinase-type plasminogen activator receptor (uPAR) Biomarker Activity (AID 2282998); conditions: BioMAP 3C HUVEC, uPAR biomarker ELISA; actives raise or lower the signal
Outline: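 ELISA readout of uPAR on human vascular endothelium (umbilical vein primary cells), taken 24 h after chemical dosing. Increases and decreases are both fitted relative to DMSO vehicle.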

[9] = BSK_3C_VCAM1: BioMAP Diversity Plus: 3C Assay for Vascular cell adhesion molecule 1 (VCAM1) Biomarker Activity (AID 2282999); conditions: BioMAP 3C HUVEC, VCAM1 ELISA, cytokine-stimulated; actives raise or lower the signal
Outline: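 HUVEC primary cells, 24 h compound exposure; VCAM-1 by ELISA; gain/loss of signal fitted bidirectionally vs DMSO baseline.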

[10] = BSK_4H_Eotaxin3: BioMAP Diversity Plus: 4H Assay for Eotaxin 3 Biomarker Activity (AID 2283000); conditions: primary human endothelial cells (HUVEC); actives raise or lower the signal;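 as to outcome: CCL26 protein level quantified by ELISA in parallel with SRB cytotoxicity check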
Outline: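 Eotaxin-3 (CCL26) levels were measured by ELISA in HUVEC primary cultures 24 h post-dosing. Gain or loss of signal was fitted in both directions, with DMSO serving as baseline and negative control.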

[11] = biological target: human Peroxisome Proliferator-activated Receptor alpha (PPARa), PPARA (gene 5465) (UniProt Q07869); test: ATG_PPARa_TRANS: Attagene TRANS-FACTORIAL HepG2 Assay for human Peroxisome Proliferator-activated Receptor alpha (PPARa) (AID 2283001; active = hit-call score of the fitted dose curve at least 0.9, where 1 is the maximum;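 as to AC50: potency for gain of reporter signal over DMSO so agonist or activator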)
Chain of human Peroxisome Proliferator-activated Receptor alpha (PPARa), PPARA (gene 5465) (Q07869 whole entry, looked up, the tested form may be a part): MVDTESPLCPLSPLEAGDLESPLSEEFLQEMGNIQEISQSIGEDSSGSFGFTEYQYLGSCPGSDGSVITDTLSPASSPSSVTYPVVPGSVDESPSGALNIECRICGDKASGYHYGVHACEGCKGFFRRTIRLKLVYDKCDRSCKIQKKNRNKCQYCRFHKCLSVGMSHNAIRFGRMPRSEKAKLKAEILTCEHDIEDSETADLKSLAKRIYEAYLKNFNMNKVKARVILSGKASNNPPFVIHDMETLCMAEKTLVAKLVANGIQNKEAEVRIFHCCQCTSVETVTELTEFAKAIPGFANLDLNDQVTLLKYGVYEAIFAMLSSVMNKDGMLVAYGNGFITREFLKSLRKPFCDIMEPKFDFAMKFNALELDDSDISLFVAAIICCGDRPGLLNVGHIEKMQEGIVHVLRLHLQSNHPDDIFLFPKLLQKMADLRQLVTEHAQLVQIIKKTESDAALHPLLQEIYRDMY
Outline: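 Transient HepG2 transfection, GAL4-UAS reporters, NR-Gal4 chimeras; 24 h compound exposure. Readout: reporter transcripts by RT-PCR, 6-FAM primer extension, HpaI digest, capillary electrophoresis. Positive direction vs DMSO baseline.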

[12] = biological target: human Peroxisome Proliferator-activated Receptor delta (PPARd), PPARD (gene 5467) (UniProt Q03181); test: ATG_PPARd_TRANS: Attagene TRANS-FACTORIAL HepG2 Assay for human Peroxisome Proliferator-activated Receptor delta (PPARd) (AID 2283002; active = hit-call score of the fitted dose curve at least 0.9, where 1 is the maximum)
Chain of human Peroxisome Proliferator-activated Receptor delta (PPARd), PPARD (gene 5467) (Q03181 whole entry, looked up, the tested form may be a part): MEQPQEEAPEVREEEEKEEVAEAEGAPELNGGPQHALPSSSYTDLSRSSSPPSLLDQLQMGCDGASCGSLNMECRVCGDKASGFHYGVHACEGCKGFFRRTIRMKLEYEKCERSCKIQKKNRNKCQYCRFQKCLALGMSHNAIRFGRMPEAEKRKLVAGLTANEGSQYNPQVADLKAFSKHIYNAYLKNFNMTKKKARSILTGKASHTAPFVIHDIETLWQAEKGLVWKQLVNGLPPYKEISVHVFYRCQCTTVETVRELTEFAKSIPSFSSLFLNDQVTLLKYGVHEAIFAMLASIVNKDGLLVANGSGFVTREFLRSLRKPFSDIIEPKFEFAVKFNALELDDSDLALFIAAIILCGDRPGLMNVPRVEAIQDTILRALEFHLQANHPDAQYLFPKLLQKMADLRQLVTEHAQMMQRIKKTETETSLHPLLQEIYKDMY
Outline: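 HepG2 cells transiently transfected with GAL4-UAS multiplexed reporter units driven by exogenous chimeric NR-GAL4 proteins; 24 h compound exposure. Reporter mRNA measured by RT-PCR, 6-FAM primer extension, HpaI digestion and capillary electrophoresis; gain of signal fitted relative to DMSO.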

[13] = BSK_3C_Proliferation: Cell Proliferation Assessment in the BioMAP Diversity Plus: 3C Assay (AID 2283006); conditions: primary human endothelial cells (HUVEC);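 as to AC50: potency may reflect either rise or fall in cell number versus DMSO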
Outline: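 Measured here: sulforhodamine B (0.1%) staining of TCA-fixed sub-confluent umbilical vein endothelial cultures 48 h post-dosing, absorbance 560 nm. DMSO served as negative control and baseline; both signal gain and loss were modelled.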

[14] = biological target: Peroxisome proliferator-activated receptor gamma (Homo sapiens) (UniProt P37231); test: ATG_PPARg_TRANS: Attagene TRANS-FACTORIAL HepG2 Assay for human Peroxisome Proliferator-activated Receptor-gamma (PPARg) (AID 2283007; active = hit-call score of the fitted dose curve at least 0.9, where 1 is the maximum)
Chain of Peroxisome proliferator-activated receptor gamma (Homo sapiens) (P37231 whole entry, looked up): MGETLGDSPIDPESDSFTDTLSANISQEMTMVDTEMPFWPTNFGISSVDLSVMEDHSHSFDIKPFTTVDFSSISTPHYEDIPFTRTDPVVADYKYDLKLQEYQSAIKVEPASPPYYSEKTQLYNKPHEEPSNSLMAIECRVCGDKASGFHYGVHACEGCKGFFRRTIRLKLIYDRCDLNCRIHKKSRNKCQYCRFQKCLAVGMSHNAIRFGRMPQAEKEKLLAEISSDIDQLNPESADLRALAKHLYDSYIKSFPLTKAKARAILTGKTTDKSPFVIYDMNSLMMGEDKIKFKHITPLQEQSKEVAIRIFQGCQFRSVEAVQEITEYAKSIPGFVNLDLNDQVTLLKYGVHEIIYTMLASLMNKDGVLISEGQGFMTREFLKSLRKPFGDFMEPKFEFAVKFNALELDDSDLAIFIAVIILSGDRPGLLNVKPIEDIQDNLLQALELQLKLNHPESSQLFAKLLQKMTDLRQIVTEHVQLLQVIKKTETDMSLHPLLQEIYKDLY
Outline: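 Multiplexed reporter transcription units in HepG2, 24 h dosing, reporter transcripts quantified by fluorescent RT-PCR and capillary electrophoresis. Increase over DMSO scored.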

[15] = biological target: Nuclear receptor subfamily 1 group I member 2 (Homo sapiens) (UniProt O75469); test: ATG_PXR_TRANS: Attagene TRANS-FACTORIAL HepG2 Assay for human Pregnane X Receptor (PXR) (AID 2283008; active = hit-call score of the fitted dose curve at least 0.9, where 1 is the maximum)
Chain of Nuclear receptor subfamily 1 group I member 2 (Homo sapiens) (O75469 whole entry, looked up, the tested form may be a part): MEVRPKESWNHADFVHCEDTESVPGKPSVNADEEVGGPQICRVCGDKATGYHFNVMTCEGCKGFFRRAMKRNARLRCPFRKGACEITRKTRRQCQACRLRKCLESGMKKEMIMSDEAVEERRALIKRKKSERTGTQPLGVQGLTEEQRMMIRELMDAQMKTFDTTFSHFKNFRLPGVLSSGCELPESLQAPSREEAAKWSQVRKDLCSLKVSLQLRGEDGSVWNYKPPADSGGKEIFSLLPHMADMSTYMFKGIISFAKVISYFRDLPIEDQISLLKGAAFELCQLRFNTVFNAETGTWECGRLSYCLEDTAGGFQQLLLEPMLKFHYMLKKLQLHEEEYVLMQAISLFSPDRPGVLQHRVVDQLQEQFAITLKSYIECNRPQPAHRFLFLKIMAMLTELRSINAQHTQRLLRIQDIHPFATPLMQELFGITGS
Outline: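 HepG2 transfected (FuGene 6) with GAL4-UAS reporter units + PXR-Gal4 chimera; dosed 24 h. Total RNA → oligo(dT) RT → PCR → 6-FAM primer extension → HpaI cut → CE. Gain-of-signal vs DMSO.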

[16] = biological target: Myc proto-oncogene protein (Homo sapiens) (UniProt P01106); test: ATG_Myc_CIS: Attagene CIS-FACTORIAL HepG2 Assay for human Myelocytomatosis (Myc) Proto-Oncogene Transcription Factor (AID 2282990); conditions: HepG2, Attagene cis-reporter transcription factor activity; actives raise or lower the signal
Chain of Myc proto-oncogene protein (Homo sapiens) (P01106 whole entry, looked up): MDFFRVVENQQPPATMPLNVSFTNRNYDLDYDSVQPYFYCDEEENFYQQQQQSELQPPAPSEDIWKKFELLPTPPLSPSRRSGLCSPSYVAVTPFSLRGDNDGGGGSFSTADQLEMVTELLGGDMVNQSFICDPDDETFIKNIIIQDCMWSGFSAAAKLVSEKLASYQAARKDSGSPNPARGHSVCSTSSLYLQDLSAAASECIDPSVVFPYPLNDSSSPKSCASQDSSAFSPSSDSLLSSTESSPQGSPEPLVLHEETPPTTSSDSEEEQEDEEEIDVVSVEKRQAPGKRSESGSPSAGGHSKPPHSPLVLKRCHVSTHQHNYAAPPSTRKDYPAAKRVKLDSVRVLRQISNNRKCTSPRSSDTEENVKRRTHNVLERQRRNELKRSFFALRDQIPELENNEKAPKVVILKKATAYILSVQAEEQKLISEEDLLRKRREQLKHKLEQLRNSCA
Outline: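 Transiently transfected HepG2 cells bearing cis-promoter reporter units for endogenous transcription factors; 24 h exposure. Reporter mRNA measured by RT-PCR, 6-FAM primer extension, HpaI cut and capillary electrophoresis; bidirectional fit relative to DMSO.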

[17] = biological target: human Retinoic Acid Receptor beta (RARb), RARB (gene 5915) (UniProt P10826); test: ATG_RARb_TRANS: Attagene TRANS-FACTORIAL HepG2 Assay for human Retinoic Acid Receptor beta (AID 2283004; active = hit-call score of the fitted dose curve at least 0.9, where 1 is the maximum)
Chain of human Retinoic Acid Receptor beta (RARb), RARB (gene 5915) (P10826 whole entry, looked up, the tested form may be a part): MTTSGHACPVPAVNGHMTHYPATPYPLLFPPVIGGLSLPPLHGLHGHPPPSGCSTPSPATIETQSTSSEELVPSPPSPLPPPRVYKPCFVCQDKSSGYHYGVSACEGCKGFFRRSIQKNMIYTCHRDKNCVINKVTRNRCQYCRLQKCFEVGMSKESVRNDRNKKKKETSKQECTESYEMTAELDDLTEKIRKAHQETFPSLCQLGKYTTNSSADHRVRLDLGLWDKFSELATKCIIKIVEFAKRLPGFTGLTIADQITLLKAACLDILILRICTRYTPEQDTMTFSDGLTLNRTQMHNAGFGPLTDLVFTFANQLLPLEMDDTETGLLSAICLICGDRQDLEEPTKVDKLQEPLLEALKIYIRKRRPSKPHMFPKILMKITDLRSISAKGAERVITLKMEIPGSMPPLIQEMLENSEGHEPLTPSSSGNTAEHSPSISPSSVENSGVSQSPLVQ
Outline: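 HepG2 cells were transiently transfected with GAL4-UAS reporter units that report activity of exogenous chimeric NR-Gal4 proteins, then exposed to compound for 24 h. Reporter mRNA was quantified by RT-PCR with capillary electrophoresis fluorescence, as gain of signal over DMSO.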

[18] = biological target: Retinoic acid receptor alpha (Homo sapiens) (UniProt P10276); test: ATG_RARa_TRANS: Attagene TRANS-FACTORIAL HepG2 Assay for human Retinoic Acid Receptor alpha (RARa) (AID 2283005; active = hit-call score of the fitted dose curve at least 0.9, where 1 is the maximum)
Chain of Retinoic acid receptor alpha (Homo sapiens) (P10276 whole entry, looked up, the tested form may be a part): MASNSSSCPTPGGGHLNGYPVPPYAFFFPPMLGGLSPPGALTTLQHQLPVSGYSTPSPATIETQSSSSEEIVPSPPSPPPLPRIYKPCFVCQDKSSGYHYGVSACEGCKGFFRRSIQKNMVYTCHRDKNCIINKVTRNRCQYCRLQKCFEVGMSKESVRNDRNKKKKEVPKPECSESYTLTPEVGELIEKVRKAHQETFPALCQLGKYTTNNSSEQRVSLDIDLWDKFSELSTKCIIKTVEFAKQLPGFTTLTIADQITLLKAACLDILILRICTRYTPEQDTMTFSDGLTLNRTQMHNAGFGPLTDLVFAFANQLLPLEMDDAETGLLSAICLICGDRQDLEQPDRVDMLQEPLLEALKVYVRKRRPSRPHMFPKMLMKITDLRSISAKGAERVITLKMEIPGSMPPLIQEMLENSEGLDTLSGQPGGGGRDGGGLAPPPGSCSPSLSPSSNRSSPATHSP
Outline: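 HepG2 transiently transfected with multiplex GAL4-UAS reporter units including a human RARa–GAL4 chimera; 24 h compound exposure. Reporter mRNA quantified by RT-PCR, 6-FAM labeling and capillary electrophoresis; gain of signal versus DMSO.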

[19] = biological target: human Retinoic Acid Receptor gamma (RARg), RARG (gene 5916) (UniProt P13631); test: ATG_RARg_TRANS: Attagene TRANS-FACTORIAL HepG2 Assay for human Retinoic Acid Receptor gamma (RARg) (AID 2283009; active = hit-call score of the fitted dose curve at least 0.9, where 1 is the maximum)
Chain of human Retinoic Acid Receptor gamma (RARg), RARG (gene 5916) (P13631 whole entry, looked up, the tested form may be a part): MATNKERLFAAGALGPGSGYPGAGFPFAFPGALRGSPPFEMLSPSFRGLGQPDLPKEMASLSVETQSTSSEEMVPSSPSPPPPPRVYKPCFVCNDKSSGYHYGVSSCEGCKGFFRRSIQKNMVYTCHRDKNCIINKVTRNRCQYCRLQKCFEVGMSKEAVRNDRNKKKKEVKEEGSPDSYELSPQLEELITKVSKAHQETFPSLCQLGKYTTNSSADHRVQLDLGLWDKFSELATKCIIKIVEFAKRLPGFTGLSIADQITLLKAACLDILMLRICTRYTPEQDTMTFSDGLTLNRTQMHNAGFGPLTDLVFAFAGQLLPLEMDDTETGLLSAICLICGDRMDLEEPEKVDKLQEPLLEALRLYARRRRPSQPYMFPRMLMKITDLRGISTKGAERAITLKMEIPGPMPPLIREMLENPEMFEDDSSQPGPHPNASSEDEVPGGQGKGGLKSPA
Outline: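 Gain-of-signal relative to DMSO is reported from fluorescent capillary electrophoresis of RT-PCR reporter products. These came from HepG2 cells expressing transfected RARg-GAL4 chimeras with UAS reporters, harvested 24 h after dosing.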

Structure (SMILES): Oc1cc(Cl)ccc1Oc1ccc(Cl)cc1Cl
- outcome [1]: inactive
- AC50 [2]: 14.8 µM (active) and 17.9 µM (active) and 5.97 µM (active)
- outcome [2]: inactive
- AC50 [3]: 17.5 µM (active)
- outcome [3]: inactive
- AC50 [4]: 5.97 µM (active) [middle of 7 runs]
- outcome [4]: inactive
- AC50 [5]: 9.73 µM (active) [middle of 7 runs]
- outcome [5]: inactive
- AC50 [6]: 7.73 µM (active) and 14.4 µM (active)
- outcome [6]: inactive
- AC50 [7]: 13.8 µM (active) [middle of 4 runs]
- AC50 [8]: 12 µM (active) [middle of 4 runs]
- AC50 [9]: 28.1 µM (active) [middle of 4 runs]
- AC50 [10]: 17.1 µM (active) [middle of 4 runs]
- AC50 [11]: 17.5 µM (active) and 17.4 µM (active)
- outcome [11]: inactive
- outcome [12]: inactive
- AC50 [13]: 11 µM (active) [middle of 4 runs]
- AC50 [14]: 11.1 µM (active) [middle of 6 runs]
- outcome [14]: inactive
- outcome [15]: inactive

Structure (SMILES): O=C(O)C(F)(F)C(F)(F)C(F)(F)C(F)(F)C(F)(F)C(F)(F)C(F)(F)F
- outcome [1]: inactive
- outcome [2]: inactive
- outcome [3]: inactive
- AC50 [4]: 84.7 µM (active) [middle of 4 runs]
- outcome [5]: inactive
- outcome [6]: inactive
- outcome [7]: inactive
- AC50 [8]: 1.51 µM (active)
- outcome [8]: inactive
- outcome [9]: inactive
- outcome [10]: inactive
- AC50 [11]: 22.8 µM (active) [middle of 4 runs]
- outcome [12]: inactive
- outcome [13]: inactive
- outcome [15]: inactive

Structure (SMILES): CC1(C)C(C=C(Cl)Cl)C1C(=O)OC(C#N)c1ccc(F)c(Oc2ccccc2)c1 (configuration not stated)
- outcome [1]: inactive
- outcome [2]: inactive
- outcome [16]: inactive
- outcome [3]: inactive
- AC50 [4]: 7.81 µM (active)
- AC50 [5]: 2.22 µM (active)
- outcome [6]: inactive
- outcome [7]: inactive
- outcome [8]: inactive
- outcome [9]: inactive
- outcome [10]: inactive
- outcome [17]: inactive
- outcome [18]: inactive
- AC50 [13]: 10.2 µM (active)
- AC50 [14]: 20.9 µM (active)
- AC50 [15]: 21.6 µM (active)

Structure (SMILES): COP(=S)(OC)Oc1ccc([N+](=O)[O-])cc1
- outcome [1]: inactive
- outcome [2]: inactive
- outcome [3]: inactive
- outcome [4]: inactive
- outcome [5]: inactive
- outcome [6]: inactive
- outcome [7]: inactive
- AC50 [8]: 33.1 µM (active)
- outcome [9]: inactive
- outcome [10]: inactive
- outcome [11]: inactive
- outcome [12]: inactive
- outcome [13]: inactive
- outcome [14]: inactive
- outcome [15]: inactive
- outcome [19]: inactive

Structure (SMILES): Cc1[nH]c(=O)n(C(C)(C)C)c(=O)c1Cl
- outcome [1]: inactive
- outcome [2]: inactive
- outcome [3]: inactive
- AC50 [4]: 20.1 µM (active)
- AC50 [5]: 24.2 µM (active)
- outcome [7]: inactive
- outcome [8]: inactive
- outcome [9]: inactive
- AC50 [10]: 11.7 µM (active)
- outcome [17]: inactive
- outcome [18]: inactive
- outcome [13]: inactive
- outcome [14]: inactive
- outcome [15]: inactive
- outcome [19]: inactive

Structure (SMILES): O=C(O)COc1ccc(Cl)cc1Cl
- outcome [1]: inactive
- outcome [2]: inactive
- outcome [4]: inactive
- outcome [5]: inactive
- outcome [6]: inactive
- outcome [7]: inactive
- outcome [8]: inactive
- outcome [9]: inactive
- outcome [10]: inactive
- outcome [11]: inactive
- outcome [12]: inactive
- outcome [13]: inactive
- outcome [15]: inactive

Structure (SMILES): O=S1OCC2C(CO1)C1(Cl)C(Cl)=C(Cl)C2(Cl)C1(Cl)Cl (configuration not stated)
- outcome [1]: inactive
- outcome [2]: inactive
- outcome [3]: inactive
- outcome [4]: inactive
- outcome [5]: inactive
- outcome [6]: inactive
- AC50 [7]: 29 µM (active)
- AC50 [8]: 15.9 µM (active)
- AC50 [9]: 30.3 µM (active)
- AC50 [10]: 30.9 µM (active)
- outcome [11]: inactive
- outcome [18]: inactive
- AC50 [13]: 24.5 µM (active)
- outcome [14]: inactive
- outcome [15]: inactive
